Source: PubChem BioAssay
This excerpt belongs to a sample that is enriched for hits.
Lassa entry inh: qHTS for Inhibitors of binding or entry into cells for Lassa Virus. Lassa virus pseudotype entry inhibition, cell reporter. Potency, µM (titrated, usually from 37.9 µM), inactives show top-dose activity change, negative = inhibition, usual class: inhibitors. 1.2% of 300,000 active. AID 540256, 2011; calls by dose curve; tested in HEK293 cells; further: potency means the concentration at half of the fitted maximal effect; on the % scale 0 is the no-effect control and ±100 the full control effect; nearly all actives have a fitted effect of over 50% in size
AMA1-RON2 inh: qHTS for Inhibitors of AMA1-RON; Towards Development of Antimalarial Drug Lead: Primary Screen. 0.2% of 360,000 active. Potency, µM (titrated, usually from 58.2 µM), without a hit: at the highest dose activity change, negative = inhibition, actives largely listed as inhibitors. AlphaScreen AMA1-biotinylated RON2 peptide binding; active means well fitted inhibition curve with a large enough effect; inconclusive means small, poorly fitted or top-dose-only effect; inactive means no such curve, though single readings can be large or run the other way;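 further: potency means the concentration at half of the fitted maximal effect; 0% = vehicle wells and -100% = peptide control; nearly all actives have a fitted effect of over 45% in size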
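AMA1 (3D7) with his tag at 25 nM final met compounds first, then biotinylated RON2 peptide at 25 nM; detection used donor plus acceptor beads, 10 µg/mL apiece, read by AlphaScreen after 30 min at room temperature.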
Marburg entry inh: qHTS for inhibitors of binding or entry into cells for Marburg Virus. Marburg virus pseudotyped entry inhibition, cell reporter. Potency, µM (highest dose often 37.8 µM), inactives show top-dose activity change, negative = inhibition, usual class: inhibitors. 1.8% of 300,000 active; calls by dose curve; tested in HEK293 cells; further: potency means the concentration at half of the fitted maximal effect; on the % scale 0 is the no-effect control and ±100 the full control effect
Cycloheximide cs: Cycloheximide Counterscreen for Small Molecule Inhibitors of Shiga Toxin; cell reporter, cycloheximide protein synthesis inhibition counterscreen; max response, %; 12% of 300,000 active; AID 2314, 2010; in the data active means max response mostly above about 13%, no sharp cut-off; inactive means mostly below about 14%; further: read at 38.3 µM for the half of the compounds with a filed dose; 0% is about no effect
Shiga inhibitor: A qHTS for Small Molecule Inhibitors of Shiga Toxin; Vero cells, Shiga toxin protein synthesis inhibition reporter; inhibition, % at 38.7 µM; 9.2% of 290,000 active; in the data active means inhibition mostly above about 28%, no sharp cut-off; inactive means mostly below about 43%; further: 0% is about no effect
* = called active by the depositor; ? = inconclusive; nt = not tested or not shown; + = active, no number; [ ] = another dose, or the depositor's remark.

SMILES	Lassa entry inh	AMA1-RON2 inh	Marburg entry inh	Cycloheximide cs	Shiga inhibitor
CN(C)S(=O)(=O)Oc1cc(Cl)ccc1C(=O)Nc1ccc(F)cc1F	-8%	-12%	3%[46.1 µM]	35*	42
CCOc1ccc(NC(c2ccccc2)P(=O)(OC)OC)cc1 (centres undefined)	nt	-19%	nt	12	26*
C=CCCC(=O)Nc1ccc(Br)cn1	?	10%	?	28	31
CC1CCCN(Cc2nc(Cc3ccccc3Cl)no2)C1 (centres undefined)	6%[46.1 µM]	8%	7%[46.1 µM]	23*	38*
CC(=O)c1ccc(S(=O)(=O)N2CCN(CC(=O)NC(=O)NC3CCCCC3)CC2)cc1	?	-8%	2%	nt	nt
CCCc1cc(=O)[nH]c(/N=C(/NC(=O)c2ccccc2)Nc2ccc3c(c2)OCCO3)n1	-9%	0%	0%[46.1 µM]	nt	nt
Cc1nc2ccc(C(=O)OCc3nnc(-c4ccccc4)o3)cc2nc1C	9%	-15%	0%	10*	-9
CCOC(=O)N1CCC(N2C(=O)c3ccccc3C2Nc2ccc3c(C)cc(=O)oc3c2)CC1 (centres undefined)	2%	0%	-7%	3	2
COc1cccc(/C=N/n2c(SC)nnc2-c2ccccc2)c1O	?	-2%	?	4	7
CN(C)c1ccc(-c2nnc(-c3ccc(S(=O)(=O)C(F)F)cc3)o2)cc1	4%	3%	-4%	7	4
COc1cccc(OCc2cc(C(=O)N(C)CCOc3ccc(C)cc3)no2)c1	nt	33%	nt	68*	75*
Cc1ccc(-n2ncc3c(NCCCN4CCCC4=O)ncnc32)c(C)c1	-13%	1%	-11%	-3	-5
COc1ccc(-n2nc(C(=O)NCC(=O)N3CCCC(C)C3)c3ccccc3c2=O)cc1 (centres undefined)	nt	-7%	?	18*	39
CC(C)(C)[C@@H]1C=C(C(N)=O)O[C@H](OCc2ccc(CO)cc2)C1	nt	-1%	nt	-4	-2
O=C(Nc1ccccc1)c1ccc(NCC2CCCO2)c([N+](=O)[O-])c1 (centres undefined)	22%	3%	3%	68*	100*
O=c1c2ccccc2nc(/C=C/c2cccc(Br)c2)n1CCCO	?	6%	?	0	-14
Cc1ccc(-c2noc(-c3nnn(CC(=O)Nc4cc(C)cc(C)c4)c3N)n2)cc1	5%[46.1 µM]	nt	nt	nt	nt
CCN(CC)c1ccc(C(=C2C=CC(=[N+](CC)CC)C=C2)c2ccc(N(CC)CC)cc2)cc1	nt	2.2µM*	nt	nt	nt
Cc1ccc(NC(=O)COC(=O)Cc2csc(-c3ccc(Cl)cc3)n2)cc1C	13%	1%	21%	23*	+
CCc1nnc(N/N=C/c2ccc(O)c(OC)c2)n1N	nt	4%	nt	-2	nt
CCCNC(=S)N1CCN(c2nc(-c3ccc(C)cc3)cs2)CC1	-11%	7%	?	13*	-2
Cn1c(NC[C@@H](O)c2ccccc2)nc2c1c(=O)n(Cc1ccc(Cl)cc1)c(=O)n2C	nt	nt	-7%	nt	nt
Cc1c(C(=O)COC(C)(C)C)[nH]c2ccccc12	25%	13%	0%	20*	25
Cc1cccc(Nc2ncnc3onc(-c4cccc(Cl)c4)c23)c1C	nt	16%	nt	8.2*	12
Cn1nnc2cc(NC(=O)Nc3cccc(Cl)c3)ccc21	nt	0%	nt	37*	52*
SMILES	Lassa entry inh	AMA1-RON2 inh	Marburg entry inh	Cycloheximide cs	Shiga inhibitor
C=C1C(=O)O[C@H]2C1CC[C@@](C)(O)C13C=CC(C)(C21)C1(C3)C(=O)O[C@@H]2C3C(C)=CCC3[C@](C)(O)C[C@H](OC(C)=O)C21 (some centres undefined)	?	-2%	-45%	12*	34*
NC(=O)c1sc2nc(-c3ccccc3)ccc2c1N	nt	1%	nt	35*	97*
O=C(Nc1ccc(Cl)c(Cl)c1)Nc1nc(-c2ccccc2)cs1	?	1%	?	-3	-1
c1ccn2cc(CSc3nnc4ccccn34)nc2c1	-2%	3%	?	57*	120*
Cc1ccccc1/C=N/Nc1ccnc2cc(Cl)ccc12	?	-9%	?	-2	13
COc1cc(/C=C2/C(=O)NC(=O)N(c3ccccc3)C2=O)ccc1O	-3%	-9%	?	-3	-12
COc1cc(OC)c(OC)cc1CNc1sc2c(c1C(=O)Nc1ccccc1OC)CCC2	-14%[46.1 µM]	nt	nt	nt	nt
O=C(CSc1nc2ccccc2nc1Cc1ccc(Cl)cc1)N1CCCc2ccccc21	29%[46.1 µM]	nt	nt	nt	nt
c1ccc(CN2C3=NCCCN3c3ccccc32)cc1	-2%	0%	?	-2	-8
CC(c1ccco1)N(C(=O)c1ccccc1NS(=O)(=O)c1ccc(Cl)c([N+](=O)[O-])c1)c1ccccn1 (centres undefined)	3%	-28%	3%	-3	39*
O=C1CCc2cc(S(=O)(=O)NC3CCCCC3)ccc2N1	nt	-6%	nt	nt	nt
